PubChem BioAssay (Tox21)
“And” between values parts separate entries of the source, which are not always exact repeats. Identical values can stand only once. Results filed as inconclusive are left out. Entries that show only a call come without a potency. Some compounds were tested as several samples or in several runs, with calls that do not always agree. The source made the active and inactive calls. Unless noted, the call rests on the fitted dose curve; in most records, active means well fitted curve in the direction sought with a large enough effect in the repeat runs; inconclusive means weak or mixed curves; inactive means no such curve, though single readings can be large; an effect the other way counts as inactive or inconclusive.

Tests used:
[1] = qHTS assay to identify small molecule antagonists of the estrogen related receptor (ERR) signaling pathway from Tox21 library - cell viability counter screen (AID 1224834); further: nearly all actives have a fitted effect of over 30% in size; further: potency means the concentration at half of the fitted maximal effect
In short: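 ERR cells, 2,000/well; 6 h settle at 37 C/5% CO2; pin-tool compound transfer in DMSO; 17.5 h at 37 C; CellTiter-Fluor, 30 min; fluorescence intensity.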

[2] = molecular target: Luciferin 4-monooxygenase (Photinus pyralis) (UniProt P08659); assay: qHTS assay to identify small molecule inhibitors of firefly luciferase (AID 1224835); further: nearly all actives have a fitted effect of over 25% in size; further: potency means the concentration at half of the fitted maximal effect
In short: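 Biochemical qHTS: compounds run as interplate titrations against purified firefly enzyme, with D-luciferin and ATP each at its KM concentration. Light output recorded by CCD imaging.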

[3] = qHTS assay to identify small molecule agonists of the constitutive androstane receptor (CAR) signaling pathway - cell viability counter screen (AID 1224836); further: nearly all actives have a fitted effect of over 45% in size
In short: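 Cells were seeded and incubated 4 hrs. Compounds were added across 15 concentrations together with PK11195 at 0.75 uM final. Plates were incubated 23 hrs at 37 C. CellTiter-Fluor was added and fluorescence measured.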

[4] = qHTS assay to identify small molecule antagonists of the constitutive androstane receptor (CAR) signaling pathway - cell viability counter screen (AID 1224837); further: nearly all actives have a fitted effect of over 45% in size; further: potency means the concentration at half of the fitted maximal effect
In short: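 Viability was measured with CellTiter-Fluor in a HepG2 line carrying stably transfected hCAR and a CYP2B6-2.2kb construct. Cells were exposed for 23 hr at 37 C to 15 compound concentrations with 50 nM CITCO as agonist.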

[5] = molecular target: Nuclear receptor subfamily 1 group I member 3 (Homo sapiens) (UniProt Q14994); assay: qHTS assay to identify small molecule antagonists of the constitutive androstane receptor (CAR) signaling pathway (AID 1224838);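 further: HepG2 cells stably expressing hCAR with CYP2B6 luciferase reporter stimulated by CITCO; nearly all actives have a fitted effect of over 40% in size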; further: potency means the concentration at half of the fitted maximal effect
In short: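 Antagonist mode used CITCO at a final 50 nM to activate CAR in human hepatoma HepG2 cells carrying stable hCAR and a 2.2 kb CYP2B6 promoter-luciferase construct. Compounds were tested at 15 concentrations over 24 h, with luminescence as the end point.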

[6] = molecular target: Nuclear receptor subfamily 1 group I member 3 (Homo sapiens) (UniProt Q14994); assay: qHTS assay to identify small molecule agonists of the constitutive androstane receptor (CAR) signaling pathway (AID 1224839); further: nearly all actives have a fitted effect of over 15% in size; further: potency means the concentration at half of the fitted maximal effect
In short: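 Cells were plated and incubated 4 hrs, then dosed with compounds at 15 concentrations. PK11195 was added to 0.75 uM final. After 24 hrs at 37 C, luciferase luminescence was measured.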

[7] = qHTS assay to identify small molecule antagonists of the estrogen related receptor signaling pathway with the pleiotropic PPARgamma coactivator (PGC) from Tox21 10K library (AID 1224841; call rule not given here; further: actives are mostly falling curves and most rising ones were filed inactive; nearly all actives have a fitted effect of over 50% in size; further: potency means the concentration at half of the fitted maximal effect)
In short: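 Steps: plate 2,000 PGC/ERR cells per well; incubate 6 h at 37 C with 5% CO2; transfer compounds from DMSO stocks by pin tool; incubate 18 h at 37 C; add One-Glo; measure luminescence 30 min later.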

[8] = qHTS assay to identify small molecule agonists of the estrogen related receptor signaling pathway with the pleiotropic PPARgamma coactivator (PGC) from Tox21 10K library (AID 1224842); further: nearly all actives have a fitted effect of over 15% in size; further: potency means the concentration at half of the fitted maximal effect
In short: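 PGC/ERR reporter cell line, 2,000 cells per well, incubated 6 h at 37 C before 23 nL compound in DMSO was added. After 18 h at 37 C, One-Glo luminescence read following 30 min at room temperature.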

[9] = qHTS assay to identify small molecule agonists of the hypoxia (HIF-1) signaling pathway - cell viability counter screen (AID 1224844; calls by dose curve; further: nearly all actives have a fitted effect of over 50% in size; further: potency means the concentration at half of the fitted maximal effect)
In short: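 Cytotoxicity was measured in parallel with the HRE-driven beta-lactamase readout: after 17 hrs of compound exposure at 37C, HRE-bla ME-180 cells received CellTiter-Glo and luminescence was recorded 30 min later.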

[10] = qHTS assay to identify small molecule agonists of H2AX (AID 1224845; active means well fitted activation curve with a large enough effect in the signal ratio in the repeat runs, not every such curve was filed as active; the % refers to the signal ratio)
In short: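 Wild-type CHO-K1 cells, plated overnight, exposed 3hr at 37C to 15 concentrations (0.76% DMSO final). Lysed, then HTRF anti-pH2AX (S139) cryptate and anti-H2AX-d2 antibodies, 24 hr room temperature; 665/620 nm emission read.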

[11] = qHTS assay to identify small molecule agonists of the hypoxia (HIF-1) signaling pathway (AID 1224846; active means well fitted activation curve with a large enough effect in the signal ratio in the repeat runs, not every such curve was filed as active; the % refers to the signal ratio)
In short: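 Compounds from the Tox21 10K library, dissolved in DMSO, are tested for induction of a hypoxia response element–controlled beta-lactamase reporter in ME-180 cells. Exposure lasts 17 hrs at 37C after a 5 hr settling period, followed by CCF4-AM FRET substrate.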

[12] = qHTS assay to identify small molecule antagonists of the estrogen related receptor (ERR) signaling pathway from Tox21 library (AID 1224848); further: nearly all actives have a fitted effect of over 50% in size; further: potency means the concentration at half of the fitted maximal effect
In short: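 Quantitative high-throughput format: ERR reporter cells (2,000/well) pre-incubated 6 h, treated 18 h at 37 C with compounds in DMSO alongside positive and negative controls, then read by ONE-Glo luminescence.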

[13] = qHTS assay to identify small molecule agonists of the estrogen related receptor (ERR) signaling pathway from Tox21 library (AID 1224849; calls by dose curve; further: nearly all actives have a fitted effect of over 15% in size); conditions: ERR reporter cell line, ONE-Glo luciferase, 18 h
In short: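 Cells carrying the ERR reporter were plated and allowed to settle for 6 h, exposed to library compounds for 18 h at 37 C, then lysed with ONE-Glo and luminescence measured.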

[14] = qHTS RealTime-Glo MT Cell Viability Assay in HepG2 cells - 24 hour (AID 1224867); further: nearly all actives have a fitted effect of over 50% in size; further: potency means the concentration at half of the fitted maximal effect
In short: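 Luminescence read-out: viable HepG2 cells reduce a prosubstrate to a NanoLuc substrate, giving a signal proportional to live cell number. Reads taken at 0, 8, 16, 24, 32 and 40 h of compound exposure at 37 C.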

[15] = qHTS RealTime-Glo MT Cell Viability Assay in HEK293 cells - 32 hour (AID 1224868); further: nearly all actives have a fitted effect of over 50% in size; further: potency means the concentration at half of the fitted maximal effect
In short: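 Nonlytic real-time viability readout: viable cells convert prosubstrate to NanoLuc substrate, giving luminescence proportional to live cell number. HEK293, 600 cells/well, compound added after 5 h, continuous culture at 37 C.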

[16] = A CellTox Green Cytotoxicity Assay to monitor cytotoxicity in HEK293 cells - 0 hour (AID 1224869); further: nearly all actives have a fitted effect of over 50% in size; further: potency means the concentration at half of the fitted maximal effect
In short: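 Cells (HEK293, 600/well) and dye reagent are dispensed together. After 5 h at 37 C, 23 nL compound is pinned in. Plates stay at 37 C for 40 h with fluorescence read at 0h, 8h, 16h, 24h, 32h and 40h.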

[17] = molecular target: Thyrotropin receptor (Homo sapiens) (UniProt P16473); assay: qHTS assay to identify small molecule agonists of the thyroid stimulating hormone receptor (TSHR) signaling pathway (AID 1224843; calls by dose curve; further: nearly all actives have a fitted effect of over 45% in size)
In short: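 Agonist-mode screen: TSHR HEK293 cells received test chemicals for half an hour at room temperature, then HTRF cAMP detection reagents for one hour prior to fluorescence measurement. Each chemical ran as a 15-concentration series, triplicated.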

[18] = qHTS assay to identify small molecule agonists of H2AX - cell viability counter screen (AID 1224847; calls by dose curve; further: nearly all actives have a fitted effect of over 30% in size; further: potency means the concentration at half of the fitted maximal effect)
In short: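 Cytotoxicity counter screen in wild-type CHO-K1 cells: a 3 hr compound treatment at 37C across 15 concentrations, followed by CellTiter-Glo luminescence to gauge viable cells.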

[19] = qHTS assay to identify small molecule antagonists of the estrogen related receptor signaling pathway with the pleiotropic PPARgamma coactivator (PGC) from Tox21 10K library - cell viability counter screen (AID 1224840; active means well fitted cell-killing curve with a large enough effect in the repeat runs, not every such curve was filed as active; further: nearly all actives have a fitted effect of over 40% in size; further: potency means the concentration at half of the fitted maximal effect)
In short: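 Multiplexed viability counter screen in the PGC/ERR cell line: cells treated with DMSO-dissolved compounds for 17.5 hours at 37 C, then viability measured as CellTiter-Fluor fluorescence.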

Nuclear receptor subfamily 1 group I member 3 (Homo sapiens), sequence (Q14994 whole entry, looked up): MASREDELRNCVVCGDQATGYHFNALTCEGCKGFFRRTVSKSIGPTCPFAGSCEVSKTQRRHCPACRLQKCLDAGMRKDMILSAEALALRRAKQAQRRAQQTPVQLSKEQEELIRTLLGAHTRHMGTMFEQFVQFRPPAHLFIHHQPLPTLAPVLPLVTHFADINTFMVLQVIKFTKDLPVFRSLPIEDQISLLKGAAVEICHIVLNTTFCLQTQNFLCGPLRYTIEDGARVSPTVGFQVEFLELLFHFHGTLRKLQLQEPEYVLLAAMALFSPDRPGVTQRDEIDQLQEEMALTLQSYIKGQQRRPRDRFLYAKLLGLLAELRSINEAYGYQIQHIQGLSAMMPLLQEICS
Luciferin 4-monooxygenase (Photinus pyralis), sequence (P08659 whole entry, looked up): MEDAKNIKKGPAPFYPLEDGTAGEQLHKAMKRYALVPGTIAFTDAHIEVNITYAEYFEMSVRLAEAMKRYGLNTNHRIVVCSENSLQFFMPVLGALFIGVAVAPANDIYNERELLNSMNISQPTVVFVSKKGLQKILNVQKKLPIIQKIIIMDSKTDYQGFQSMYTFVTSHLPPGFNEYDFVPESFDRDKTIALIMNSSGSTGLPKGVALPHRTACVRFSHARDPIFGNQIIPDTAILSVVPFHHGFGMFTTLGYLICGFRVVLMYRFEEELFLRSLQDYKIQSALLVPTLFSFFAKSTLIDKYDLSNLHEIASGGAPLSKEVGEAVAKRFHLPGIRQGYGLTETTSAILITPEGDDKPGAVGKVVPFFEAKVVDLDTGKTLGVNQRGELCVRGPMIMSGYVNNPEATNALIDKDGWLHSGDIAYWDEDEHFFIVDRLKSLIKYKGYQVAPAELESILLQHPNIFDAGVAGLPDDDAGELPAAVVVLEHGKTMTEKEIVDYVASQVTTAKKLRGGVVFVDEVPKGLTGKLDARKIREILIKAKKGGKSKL
Thyrotropin receptor (Homo sapiens), sequence (P16473 whole entry, looked up): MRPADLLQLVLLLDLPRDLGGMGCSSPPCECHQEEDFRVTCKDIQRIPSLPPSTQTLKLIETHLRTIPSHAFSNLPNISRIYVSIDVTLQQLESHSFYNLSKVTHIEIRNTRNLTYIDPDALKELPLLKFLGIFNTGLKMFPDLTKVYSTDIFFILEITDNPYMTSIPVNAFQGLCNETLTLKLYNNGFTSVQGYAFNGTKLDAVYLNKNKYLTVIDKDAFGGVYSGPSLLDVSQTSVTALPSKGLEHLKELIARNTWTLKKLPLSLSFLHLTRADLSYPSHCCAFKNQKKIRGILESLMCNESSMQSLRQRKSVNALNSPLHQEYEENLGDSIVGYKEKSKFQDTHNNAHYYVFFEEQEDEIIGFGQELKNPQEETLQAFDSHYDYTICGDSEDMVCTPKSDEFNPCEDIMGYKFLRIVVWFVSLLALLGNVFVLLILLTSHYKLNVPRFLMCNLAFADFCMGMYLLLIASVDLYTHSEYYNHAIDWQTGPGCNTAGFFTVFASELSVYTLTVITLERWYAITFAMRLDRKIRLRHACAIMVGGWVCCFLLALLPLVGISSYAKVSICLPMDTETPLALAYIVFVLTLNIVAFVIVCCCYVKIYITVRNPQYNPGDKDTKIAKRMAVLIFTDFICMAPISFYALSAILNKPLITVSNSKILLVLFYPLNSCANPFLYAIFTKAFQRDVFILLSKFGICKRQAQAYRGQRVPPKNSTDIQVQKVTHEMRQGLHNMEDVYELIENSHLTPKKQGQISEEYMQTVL

| Structure (SMILES) | Potency [1] | Potency [2] | Potency [3] | Potency [4] | Potency [5] | Potency [6] | Potency [7] | Potency [8] | Potency [9] | outcome [10] | Potency [11] | Potency [12] | activity change, positive = activation ([13]; at 92.4 µM (top of the series)) | Potency [14] | Potency [15] | Potency [16] | Potency [17] | Potency [18] | Potency [19] | activity change, positive = activation ([13]; at 42.5 µM (top of the series)) |
| --- | --- | --- | --- | --- | --- | --- | --- | --- | --- | --- | --- | --- | --- | --- | --- | --- | --- | --- | --- | --- |
| O=CCCCC=O | inactive | inactive | inactive | inactive | inactive | inactive | inactive | inactive | 21.1 µM (active) and 19.5 µM (active) | inactive | inactive | inactive | -0.881% (inactive) and -3.51% (inactive) | inactive | 42.1 µM (active) and inactive | inactive | – | – | – | – |
| c1cc(-c2ccncc2)ccn1 | inactive | inactive | inactive | inactive | inactive | inactive | – | – | inactive | inactive | inactive | – | – | inactive | – | inactive | inactive | inactive | – | – |
| S=C(NC1CCCCC1)NC1CCCCC1 | 13.7 µM (active) | inactive | inactive | inactive | 13.4 µM (active) and 8.63 µM (active) | inactive | 23.9 µM (active) and 21.7 µM (active) | inactive | – | inactive | inactive | 15.1 µM (active) and inactive | -59.4% (inactive) and -64.8% (inactive) | inactive | – | inactive | inactive | inactive | – | – |
| C=C(C)C1CC=C(C)CC1 (stereo not given) | inactive | inactive | – | inactive | inactive | inactive | – | – | inactive | inactive | inactive | – | – | inactive | inactive | inactive | – | inactive | inactive | – |
| C[Si](C)(C)O[Si](C)(C)C | inactive | inactive | inactive | inactive | – | – | – | – | inactive | inactive | inactive | – | – | inactive | inactive | inactive | inactive | – | – | – |
| COc1ccc(OC)c(C(O)CNC(=O)CN)c1 (stereo not given) | inactive | inactive | inactive | inactive | inactive | inactive | inactive | inactive | inactive | inactive | – | inactive | -28% (inactive) | inactive | – | inactive | inactive | inactive | – | -0.419% (inactive) |
| O=C1OC2(c3cc(Br)c(O)c(Br)c3Oc3c2cc(Br)c(O)c3Br)c2c(Cl)c(Cl)c(Cl)c(Cl)c21 | 6.12 µM (active) and 18.6 µM (active) | 40 µM (active) and 24.2 µM (active) | – | 19.4 µM (active) and 33.1 µM (active) | inactive | inactive | 10.9 µM (active) | inactive | 19.5 µM (active) and 29.7 µM (active) | – | inactive | inactive | -28% (inactive) | inactive | inactive | 43.7 µM (active) and 26.5 µM (active) | inactive | 7.14 µM (active) | 4.86 µM (active) and 29.5 µM (active) | -3.67% (inactive) |
| Nc1ccc(Cl)cc1Cl | inactive | inactive | inactive | inactive | – | – | inactive | inactive | inactive | inactive | inactive | inactive | 1.8% (inactive) | inactive | – | inactive | inactive | inactive | – | – |
| CC(C)=CCC/C(C)=C\CO | inactive | inactive | inactive | inactive | – | – | – | – | inactive | inactive | – | – | – | inactive | – | inactive | inactive | inactive | – | – |
| CN(C)C(=N)N=C(N)N | inactive | – | inactive | inactive | inactive | inactive | – | – | inactive | inactive | inactive | – | – | inactive | inactive | inactive | inactive | – | inactive | – |
| COC(=O)Nc1nc2ccc(S(=O)c3ccccc3)cc2[nH]1 (stereo not given) | – | inactive | – | inactive | inactive | inactive and 6.68 µM (active) | inactive | inactive and 11.9 µM (active) | inactive | inactive | inactive | inactive | -9.11% (inactive) | inactive | 9.76 µM (active) and 952 nM (active) | inactive | – | inactive | – | 3.15% (active) |
| c1ccc2sc(SSN3CCOCC3)nc2c1 | inactive | 22.4 µM (active) and 15.9 µM (active) | – | – | – | – | inactive | inactive | 54.8 µM (active) and 54.9 µM (active) | – | – | inactive | 4.82% (inactive) and -28.8% (inactive) | 54.9 µM (active) | 21.8 µM (active) and 43.6 µM (active) | inactive | inactive | – | inactive | – |
| O=C(c1ccc(OCCN2CCCCC2)cc1)c1c(-c2ccc(O)cc2)sc2cc(O)ccc12 | 30.7 µM (active) and 48.6 µM (active) and 18.8 µM (active) | – | – | – | inactive | inactive | – | – | 43.7 µM (active) and 49 µM (active) and inactive | inactive | – | – | – | 54.9 µM (active) and inactive | – | inactive | – | – | 24.4 µM (active) and 30.6 µM (active) | – |
| CC(=O)O[C@]1(C(C)=O)CC[C@H]2[C@@H]3C=C(Cl)C4=CC(=O)[C@@H]5C[C@@H]5[C@]4(C)[C@H]3CC[C@@]21C | – | inactive | inactive | inactive | – | – | – | – | inactive | inactive | – | – | – | – | – | inactive | inactive | – | – | – |
| Cc1cc2nc3c(=O)[nH]c(=O)nc-3n(C[C@H](O)[C@H](O)[C@H](O)CO)c2cc1C | – | inactive | – | – | inactive | inactive | – | – | inactive | inactive | – | – | – | inactive | inactive | 43.2 µM (active) and 40.5 µM (active) and 11.7 µM (active) | inactive | inactive | – | – |
